# GRK2 aptamer HTS – inhibitors of human GRK2 displacing RNA aptamer. P25098. bead flow cytometry, FAM-aptamer displacement from GRK2. inhibition of aptamer binding, % at 10 µM. 330,000 compounds, 0.59% hits. AID 488847;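 active = inhibition of aptamer binding above 40%, roughly 3 SD of noise, on plates passing a quality check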;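 also: median bead fluorescence of bound FAM aptamer so fluorescent compounds give negative values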
# Target sequence (P25098 whole entry, looked up): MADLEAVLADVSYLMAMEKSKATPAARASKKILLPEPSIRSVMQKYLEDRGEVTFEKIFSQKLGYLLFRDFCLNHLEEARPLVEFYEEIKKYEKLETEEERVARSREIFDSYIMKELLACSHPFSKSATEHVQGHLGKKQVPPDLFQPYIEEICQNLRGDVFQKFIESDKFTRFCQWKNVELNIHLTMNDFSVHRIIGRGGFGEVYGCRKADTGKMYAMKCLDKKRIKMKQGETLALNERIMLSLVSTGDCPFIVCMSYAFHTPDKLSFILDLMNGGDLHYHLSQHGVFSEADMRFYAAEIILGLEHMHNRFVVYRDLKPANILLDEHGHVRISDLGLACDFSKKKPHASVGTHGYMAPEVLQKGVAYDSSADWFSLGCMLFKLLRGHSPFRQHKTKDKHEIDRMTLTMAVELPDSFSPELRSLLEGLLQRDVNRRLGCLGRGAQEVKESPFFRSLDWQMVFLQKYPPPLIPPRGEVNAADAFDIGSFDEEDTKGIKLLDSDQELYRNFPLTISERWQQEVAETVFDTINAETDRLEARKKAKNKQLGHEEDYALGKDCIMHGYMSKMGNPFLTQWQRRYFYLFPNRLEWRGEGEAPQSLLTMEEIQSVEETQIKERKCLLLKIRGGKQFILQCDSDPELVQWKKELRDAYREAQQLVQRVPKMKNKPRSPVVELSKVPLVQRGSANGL
# APOBEC3A inh – human APOBEC3A DNA deaminase inhibition. P31941. recombinant A3A, FAM/TAMRA ssDNA deamination fluorescence. inhibition, % at 20 µM. 330,000 compounds, 0.41% hits. AID 493011;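 active = at least 40% inhibition at 20 µM here, with at most 30% in a related deaminase screen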;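 also: plate controls were A3A with DMSO for no effect and wells lacking A3A enzyme for full effect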
# A3G deaminase – APOBEC3G (human) deaminase inhibition. 330,000 compounds, 0.28% hits. Q9HC16. inhibition, % at 20 µM. recombinant A3G, ssDNA deamination FAM/TAMRA fluorescence;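 active = inhibition of at least 40% at 20 µM, with no more than 30% in the related APOBEC3A deaminase screen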;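 also: plate controls were DMSO wells with A3G for no effect and wells lacking A3G enzyme for full effect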
# VLA-4 inh – inhibition in a human VLA-4 binding assay. AID 2557. 330,000 compounds, 0.2% hits. inhibition, % (about 7 µM as worked out from the volumes in the protocol). VLA-4 expressing cells, ligand binding flow cytometry; in the data active = inhibition above about 50%
# GRK2 CP1 – human GRK2 inhibition confirmation, cherry pick 1. AID 504451. 2,000 compounds, 4% hits. bead-bound GRK2, FAM-aptamer displacement, flow cytometry. shares compounds with GRK2 aptamer HTS. aptamer displacement, % at 10 µM;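 active = aptamer displacement above 40%, near three times the noise of non-fluorescent compounds, on plates passing quality checks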;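 also: negative values mostly reflect intrinsic compound fluorescence rather than true enhancement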
# Aptamer quench 1 – quenches fluorescent RNA aptamer, GRK2 hit artifact; fluorescence change (kMESF span), kMESF (no concentration beside the values); 110 tested, under 10 active; shares compounds with GRK2 aptamer HTS; AID 504521; Fluorescent RNA aptamer beads, quenching, flow cytometry; stronger effect = higher value;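 active = compounds whose bead fluorescence drops by more than 37 kMESF across the dose range, marking them as dye quenchers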
# FAM quench CP1 – quenches fluorescent RNA aptamer, GRK2 hit artifact; Carboxyfluorescein RNA aptamer on beads, flow cytometry quenching; stronger effect = lower value; AID 504580; 2,000 tested, under 10 active; fluorescence response (% of DMSO), % at 10 µM; shares compounds with GRK2 aptamer HTS;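 active = compounds that quench the bead-bound fluorescent RNA probe, cutting fluorescence to under half of the solvent control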;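 also: counterscreen run without GRK2 so only probe quenching by compound is measured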
# GRK2 CP2 – confirmation of human GRK2 inhibitors binding RNA aptamer site; inhibition of aptamer binding, % at 10 µM; AID 504782; 360 tested, under 10 active; bead-bound GRK2, FAM-aptamer displacement, flow cytometry; shares compounds with GRK2 aptamer HTS;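 active = inhibition of aptamer binding above 40%, about triple the noise seen with nonglowing compounds, on plates passing quality control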;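 also: negative values mostly come from compounds that fluoresce themselves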
# Aptamer quench3 – aptamer fluorescence quenching in GRK2 counter-screen dose response; AID 504819; shares compounds with GRK2 aptamer HTS; 25 tested, under 10 active; Streptavidin beads, FAM-RNA aptamer fluorescence quenching, flow cytometry; change in fluorescence (kMESF span), kMESF (concentration not given with the values);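 active = compounds quenching the bead-bound labeled aptamer, with fluorescence dropping by more than 37 kMESF over the dose range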
# FAM quench SP – counter-screen for GRK2 binding hits: quenchers of fluorescent RNA aptamer. fluorescence response vs DMSO, % at 10 µM. shares compounds with GRK2 aptamer HTS. carboxyfluorescein RNA aptamer beads, flow cytometry quenching; stronger effect = lower value. 360 tested, under 10 active. AID 588494;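 active = response vs DMSO under 50%, meaning signal dropped by over half, treated as fluorescence quencher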;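 also: labelled aptamer on streptavidin beads without GRK2 as a quench counter-screen; 100% = bead fluorescence of DMSO wells and lower means quenching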
# FAM quench DR – counter-screen for GRK2 aptamer binding inhibitors: aptamer fluorescence quenching | shares compounds with GRK2 aptamer HTS | Bead-bound FAM RNA aptamer fluorescence quenching, flow cytometry; stronger effect = lower value | fluorescence ratio to DMSO, % at 11.1 µM | 35 tested, under 10 active;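 active = compounds that dim the fluorescent label, raw bead signal shifting by over 33 units between lowest and highest dose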
# Active calls of the source: *; . = no result given. Most compounds without a hit are left out; they make up all but 1.4% or so of the library.
SMILES,GRK2 aptamer HTS,APOBEC3A inh,A3G deaminase,VLA-4 inh,GRK2 CP1,FAM quench CP1,others
NC(=O)c1ccsc1NC(=O)COC(=O)c1ccc([N+](=O)[O-])o1,80*,3,-5,6,-3,99,
Cc1ccc(NC(=O)c2cc(=O)[nH]c3ccc(S(=O)(=O)N4CCOCC4)cc23)cc1,3,-3,-7,-7,.,.,
CCN1C(N(C)C)=NC[C@@H]1Cc1ccccc1,73*,-1,23,-16,-1,104,
CCOc1ccc(CCNC(=O)CCS(=O)(=O)c2ccc(Br)cc2)cc1OCC,8,-5,3,-7,-1,96,Aptamer quench 1=-0.5;FAM quench DR=99
COc1ccc(NC(=O)CN(C)S(=O)(=O)c2ccccc2)cc1,2,5,0,.,.,.,
COc1ccccc1NC(=O)CCS(=O)(=O)c1ccccc1,0,-3,-5,5,.,.,GRK2 CP2=-9;FAM quench SP=102
CSc1ncccc1C(=O)OCC(=O)c1ccc(S(=O)(=O)N2CCCCC2)cc1,3,-2,-7,-1,.,.,
O=C(c1cccc(S(=O)(=O)N2CCc3ccccc32)c1)N1CCN(c2ccccc2)CC1,.,-2,-8,.,6,92,
COC(=O)Cc1c(O)ccn(C2CC2)c1=O,75*,-1,-8,-4,-7,102,
Cc1ccc2c(c1)N(Cc1cccc(Cl)c1)C(=O)c1cccnc1O2,3,-4,-8,9,.,.,
O=C(CCS(=O)(=O)c1ccc(Br)cc1)Nc1ccc(Br)cc1F,70*,8,3,0,.,.,GRK2 CP2=0;Aptamer quench3=-2.3;FAM quench SP=100;FAM quench DR=98
Cc1c(C)c2ccc(OCC(=O)N3CCN(c4ccc(F)cc4)CC3)c(C)c2oc1=O,3,-7,-9,2,.,.,
NC(=O)c1ccsc1NC(=O)CS(=O)(=O)c1ccc(F)cc1,0,-5,-14,0,.,.,GRK2 CP2=9;FAM quench SP=100
O=C(Nc1cccc(Cn2cccn2)c1)c1cc2c(s1)CCCC2,94*,-3,-7,1,-1,94,
O=C(CCS(=O)(=O)c1ccc(Br)cc1)NCCc1ccccc1,70*,25,30,2,43*,100,Aptamer quench 1=-0.7;Aptamer quench3=-0.9
CCOC(=O)c1c(-c2ccc(F)cc2)csc1NC(=O)C1CC=CCC1C(=O)O (stereo not drawn),95*,0,5,-3,5,98,
CCN1CCN(S(=O)(=O)c2ccc(Cl)c(C(=O)N(C)Cc3cccs3)c2)CC1,0,3,0,10,.,.,
CCCCNC(=O)CNC(=O)c1nn(-c2ccc(OC)c(Cl)c2)c(=O)c2ccccc12,0,-5,-8,-1,4,101,
CCC(=O)N1c2ccc(S(=O)(=O)CCC(=O)Nc3ccc(OC)cc3OC)cc2CC1C (stereo not drawn),5,6,6,1,.,.,GRK2 CP2=-29;FAM quench SP=102
CCC(=O)Nc1cccc(-c2cc3ccccc3oc2=O)c1,96*,6,-4,-2,0,97,
COc1ccc(Cn2nnnc2C(c2cc3cccc(C)c3[nH]c2=O)N2CCN(C)CC2)cc1 (stereo not drawn),1,-3,-11,-2,.,.,
Cc1ccc2nc3c(nc2c1C)CCCC3,5,-3,-7,-2,.,.,
CCOc1ccc2nc(SC3CC(=O)N(c4ccccc4)C3=O)sc2c1 (stereo not drawn),0,-2,-3,-5,.,.,
COc1ccc(CNC(=O)CCS(=O)(=O)c2ccc(Br)cc2)cc1,89*,19,15,1,38,102,Aptamer quench 1=8.5;Aptamer quench3=1.8;FAM quench DR=103
Cc1ccc2c(c1)[nH]c1c(=O)n(CCCN3CCOCC3)cnc12,0,-2,-7,11,.,.,
SMILES,GRK2 aptamer HTS,APOBEC3A inh,A3G deaminase,VLA-4 inh,GRK2 CP1,FAM quench CP1,others
Cc1ccc(-c2cc(=O)c3ccccc3[nH]2)cc1,0,0,17,-14,.,.,
Cc1nc2cc(C(=O)OCC(=O)NC3CCS(=O)(=O)C3)ccc2n1-c1ccccc1 (stereo not drawn),0,0,-4,-5,.,.,
O=C(NCc1cccs1)C1(S(=O)(=O)c2ccccc2)CC=CC1,0,0,-6,5,.,.,GRK2 CP2=6;FAM quench SP=97
Cc1ccc(N2C(=O)c3cccc4c(C(=O)O)ccc(c34)C2=O)cc1,3,-1,1,4,.,.,
CCOc1cc(CNCCO)cc(Br)c1OCc1ccccc1Cl,0,-3,-7,24,.,.,
O=C(c1cccs1)N1CCc2c([nH]c3ccccc23)C1c1ccc(Cl)cc1 (stereo not drawn),0,0,-3,12,.,.,
CCOC(=O)c1oc2ccc(Br)cc2c1COC(=O)C1=COCCO1,2,4,-7,2,.,.,
O=C(c1ccc2nc(-c3ccco3)c(-c3ccco3)nc2c1)N1CCN(c2ncccn2)CC1,45*,97,93,-24,3,94,
CCOC(=O)Cn1c(=O)n(Cc2ccco2)c(=O)c2ccc(C(=O)NC3CCCC3)cc21,86*,-4,-7,-5,-2,103,
COc1ccccc1C(CC(=O)Nc1nccs1)c1ccco1 (stereo not drawn),2,-2,-1,6,.,.,
Fc1ccc2c(c1)C(c1ccc(N3CCOCC3)cc1)=NNC(c1cccs1)=N2,6,-1,-3,26,.,.,
O=C(CSc1nncn1-c1ccccc1)c1c[nH]c2ccccc12,51*,-4,-3,-23,6,109,
COc1ccccc1NC(=O)CCC(=O)OCc1ccc(Cl)cc1,97*,0,-5,4,2,111,
CC(=O)c1cccc(NC(=O)c2cnn(-c3ccccc3)c2C)c1,0,-1,4,-1,6,97,
COC(=O)Cc1c(O)ccn(Cc2ccc3c(c2)OCO3)c1=O,0,-4,-8,-7,.,.,
NC(=O)Cc1ccc(C(=O)c2ccccc2F)s1,27,0,1,2,2,96,
O=C(O)C1Nc2c(O)cc(Cl)c([N+](=O)[O-])c2C2C=CCC12 (stereo not drawn),69*,100,94,1,68*,95,Aptamer quench 1=-0.6
Cc1noc(C)c1C(=O)NC(C)c1ccc(Cl)cc1Cl (stereo not drawn),0,1,-5,-2,.,.,
Cc1nn(-c2ccccc2)c(Cl)c1C(=O)NC1CCCCC1,1,-3,-9,6,.,.,
O=C(Oc1ccc(Cl)c2ccccc12)N1CCCCC1,99*,-1,-3,1,1,102,
CC1CCCCN1S(=O)(=O)c1ccc(N(C(=O)c2cnccn2)C(C(=O)NC2CCCCC2)c2cccs2)cc1 (stereo not drawn),0,2,2,-7,.,.,
